# From PubChem BioAssay AID1159580 (chemical genetic matrix, 2015)
# Several values for one entry are separate records, joined by “and”; a condition that tells them apart may be missing. Equal values may be shown once. Screen size: about 5,500 compounds; about 2,000 (36%) were called active. About 18% were inconclusive and are not listed. This is one part of the list. Unmarked numbers belong to inactive results. Cut-off read from the data, not from the text of the source: active = normalized growth mostly below about 0.91 (no sharp cut-off); inconclusive = no clear call, values can overlap the other calls; inactive = mostly above about 0.92.
# Assay: chemical genetic growth profiling, strain panel (AID 1159580);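 note: tested at 20 µM; growth read once vehicle control cultures reached saturation at 30 °C; 1 = growth at the plate median or of vehicle wells; lower values mean less growth of the strain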
# Conditions: S. cerevisiae deletion strains, growth OD
compound,measurement,setting,value
Clc1ccc2c(c1)C(N1CCNCC1)=Nc1ccccc1O2,normalized growth,"locus YAL013W, strain DEP1, hits give low values",0.984 and 1.02
same,normalized growth,"locus YAL021C, strain ccr4, hits give low values",0.829 (active)
same,normalized growth,"locus YAL026C, strain drs2, hits give low values",0.466 (active)
same,normalized growth,"locus YAL030W, strain snc1, hits give low values",0.978
same,normalized growth,"locus YAL040C, strain CLN3, hits give low values",1.01
same,normalized growth,"locus YBL061C, strain skt5, hits give low values",0.991
same,normalized growth,"locus YBR009C, strain hhf1, hits give low values",0.963
same,normalized growth,"locus YBR021W, strain FUR4, hits give low values",0.989
same,normalized growth,"locus YBR023C, strain chs3, hits give low values",0.969
same,normalized growth,"locus YBR171W, strain sec66, hits give low values",0.991
same,normalized growth,"locus YBR229C, strain ROT2, hits give low values",0.952
same,normalized growth,"locus YBR231C, strain swc5, hits give low values",0.994
same,normalized growth,"locus YBR279W, strain paf1, hits give low values",0.968
same,normalized growth,"locus YCL011C, strain gbp2, hits give low values",0.988
same,normalized growth,"locus YCL016C, strain dcc1, hits give low values",0.979
same,normalized growth,"locus YCL029C, strain bik1, hits give low values",0.986
same,normalized growth,"locus YCL069W, strain vba3, hits give low values",0.969
same,normalized growth,"locus YCR088W, strain abp1, hits give low values",0.994
same,normalized growth,"locus YDL005C, strain med2, hits give low values",0.994
same,normalized growth,"locus YDL035C, strain GPR1, hits give low values",0.972
same,normalized growth,"locus YDL040C, strain nat1, hits give low values",1.01
same,normalized growth,"locus YDL074C, strain BRE1, hits give low values",1.03
same,normalized growth,"locus YDL101C, strain DUN1, hits give low values",0.991
same,normalized growth,"locus YDL134C, strain PPH21, hits give low values",0.996
same,normalized growth,"locus YDL185W, strain tfp1, hits give low values",0.986
same,normalized growth,"locus YDL192W, strain arf1, hits give low values",0.99
same,normalized growth,"locus YDR001C, strain nth1, hits give low values",0.992
same,normalized growth,"locus YDR069C, strain doa4, hits give low values",0.901
same,normalized growth,"locus YDR101C, strain arx1, hits give low values",0.995
same,normalized growth,"locus YDR137W, strain rgp1, hits give low values",1.32 [resistant] (active)
same,normalized growth,"locus YDR150W, strain NUM1, hits give low values",0.974
same,normalized growth,"locus YDR159W, strain sac3, hits give low values",0.984
same,normalized growth,"locus YDR162C, strain NBP2, hits give low values",0.988
same,normalized growth,"locus YDR195W, strain ref2",1.07
same,normalized growth,"locus YDR297W, strain sur2, hits give low values",0.992
same,normalized growth,"locus YDR318W, strain mcm21, hits give low values",0.993
same,normalized growth,"locus YDR334W, strain swr1, hits give low values",0.957
same,normalized growth,"locus YDR335W, strain msn5, hits give low values",0.975
same,normalized growth,"locus YDR388W, hits give low values",0.98
same,normalized growth,"locus YDR392W, strain spt3, hits give low values",1.06
same,normalized growth,"locus YDR502C, strain sam2, hits give low values",0.959
same,normalized growth,"locus YEL003W, strain gim4, hits give low values",0.996
same,normalized growth,"locus YEL037C, strain rad23, hits give low values",0.968
same,normalized growth,"locus YEL061C, strain CIN8 (second series), hits give low values",0.992
same,normalized growth,"locus YEL061C, strain CIN8, hits give low values",0.984
same,normalized growth,"locus YER002W, strain NOP16, hits give low values",0.998
same,normalized growth,"locus YER015W, strain faa2, hits give low values",0.983
same,normalized growth,"locus YER016W, strain bim1, hits give low values",0.993
same,normalized growth,"locus YER110C, hits give low values",0.978
same,normalized growth,"locus YER111C, strain swi4, hits give low values",0.984
same,normalized growth,"locus YER155C, strain BEM2 (second series), hits give low values",0.992
same,normalized growth,"locus YER155C, strain BEM2, hits give low values",1
same,normalized growth,"locus YER167W, strain BCK2, hits give low values",0.994
same,normalized growth,"locus YFR010W, strain ubp6, hits give low values",0.88 (active)
same,normalized growth,"locus YGL078C, strain dbp3, hits give low values",0.968
same,normalized growth,"locus YGL086W, strain mad1, hits give low values",0.986
same,normalized growth,"locus YGL167C, strain pmr1, hits give low values",0.974
same,normalized growth,"locus YGL173C, strain kem1, hits give low values",0.928
same,normalized growth,"locus YGL227W, strain vid30, hits give low values",0.985
same,normalized growth,"locus YGL240W, strain doc1, hits give low values",0.975
same,normalized growth,"locus YGL248W, strain PDE1, hits give low values",0.987
same,normalized growth,"locus YGL253W, strain hxk2, hits give low values",0.989
same,normalized growth,"locus YGR078C, strain PAC10, hits give low values",1
same,normalized growth,"locus YGR135W, strain pre9, hits give low values",0.98
same,normalized growth,"locus YGR229C, strain SMI1, hits give low values",0.937
same,normalized growth,"locus YGR252W, strain gcn5, hits give low values",0.915
same,normalized growth,"locus YHR013C, strain ard1, hits give low values",0.891
same,normalized growth,"locus YHR027C, strain rpn1, hits give low values",0.989
same,normalized growth,"locus YHR030C, strain SLT2, hits give low values",0.994 and 1.02
same,normalized growth,"locus YHR079C, strain IRE1 (second series), hits give low values",0.986
same,normalized growth,"locus YHR079C, strain IRE1, hits give low values",1.03
same,normalized growth,"locus YHR094C, strain hxt1, hits give low values",0.998
same,normalized growth,"locus YHR129C, strain ARP1, hits give low values",1
same,normalized growth,"locus YHR142W, strain chs7, hits give low values",0.957
same,normalized growth,"locus YHR200W, strain rpn10, hits give low values",0.992
same,normalized growth,"locus YIL066C, strain RNR3, hits give low values",0.978
same,normalized growth,"locus YIL073C, strain SPO22, hits give low values",1.05
same,normalized growth,"locus YIL125W, strain kgd1, hits give low values",0.97
same,normalized growth,"locus YIR030C, strain dcg1, hits give low values",0.986
same,normalized growth,"locus YJL092W, strain hpr5, hits give low values",0.987
same,normalized growth,"locus YJL095W, strain BCK1 (second series), hits give low values",0.965
same,normalized growth,"locus YJL095W, strain BCK1, hits give low values",0.98 and 1.02
same,normalized growth,"locus YJL115W, strain asf1, hits give low values",0.957
same,normalized growth,"locus YJL129C, strain trk1, hits give low values",1.06
same,normalized growth,"locus YJL134W, strain LCB3, hits give low values",0.985
same,normalized growth,"locus YJL154C, strain vps35, hits give low values",0.97
same,normalized growth,"locus YJL164C, strain tpk1, hits give low values",0.964
same,normalized growth,"locus YJL166W, strain qcr8, hits give low values",0.984
same,normalized growth,"locus YJL168C, strain set2, hits give low values",0.996
same,normalized growth,"locus YJL187C, strain SWE1 (second series), hits give low values",1
same,normalized growth,"locus YJR043C, strain POL32, hits give low values",1.02
same,normalized growth,"locus YJR066W, strain TOR1, hits give low values",0.972
same,normalized growth,"locus YJR075W, strain HOC1, hits give low values",1
same,normalized growth,"locus YKL009W, strain mrt4, hits give low values",0.96
